# Experimental data reported in PubChem BioAssay (NCI).
# Compounds without any hit were thinned out: in the full panel of roughly 83,000, 20% have a hit.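 Treatment: one concentration, 48 hours, 96-well format. Scoring: percent growth, with anything below 10 considered active.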 A number with no mark means an inactive call.
# Test system: MCF7 breast
# Assay: NCI-60 one-dose screen, 48 h (100 = growth as untreated, 0 = no growth, -100 = all killed)
# Details: 10 µM unless noted
row,Compound,growth [%]
1,CCC1(NC(=O)c2cc(F)c(F)c(F)c2F)C(=O)NC(=O)N(C(C)C)C1=O (centres undefined),96.4
2,O=C1NC(=O)C(=C/C=C/c2ccccc2)C(=O)N1,14.2
3,C[C@]12CCC3[C@@H](C[C@@H]4SC(Nc5ccccc5)=N[C@@]45CC(=O)CC[C@]35C)[C@@H]1CCC2=O (some centres undefined),15.4
4,CCCCOCCOP(=O)(OCCOCCCC)OCCOCCCC,105
5,Cc1cc[c-]cc1.Fc1c[c-]c(-c2ccccn2)c(F)c1.N#CCC[PH+](CCC#N)c1ccccc1.[Pt+2],20.8
6,CCN(CC)CCn1c(=O)n(C)c2ccccc21,102
7,COc1cc2c(cc1OC)[C@@H]1C(=O)c3ccc4c(c3O[C@@H]1CO2)C[C@H](C(C)C)O4,46.3
8,COC(=O)C12C3C4C1C1C2C3C41NC(=O)c1csc([C@@H](C[C@H](C(C)C)N(C)C(=O)[C@@H](NC(=O)[C@H]2CCCCN2C)C2CC2)OC(C)=O)n1 (some centres undefined),18.8
9,CC[C@H](CC[C@@H](C)[C@H]1CC[C@H]2[C@@H]3CC[C@H]4C[C@]5(CC[C@]4(C)[C@H]3CC[C@]12C)OO[C@](C)(C(F)(F)F)O5)C(C)C,93.2
10,CC(C)CCC1C(=O)NC(=O)NC1=O,88.8
11,CN1CCC2(CC1)C(C#N)C(=O)NC(=O)C2C#N (centres undefined),88.6
12,CC(=O)c1cccc(S(=O)(=O)F)c1,96.8
13,ClCc1ccc(Cl)c(Cl)c1,97.2
14,COc1cc2c(cc1OC)-c1c3c(cc4c1[C@@H](C2)N(C)CC4)OCO3,22.9
